This is part of a sample that, as a whole, favours compounds with a hit. Of some 83,000 tested, about 20% had one in any assay.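 A percent growth of 40 corresponds to 60% growth inhibition; 0 means no net growth; -100 means all cells died. Active threshold: below 10.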 A number with no mark means an inactive call. Activity calls are given as the source filed them.

This passage reports growth results from PubChem BioAssay (NCI).

This assay relates to HL-60(TB) leukemia. Description: NCI-60 one-dose screen, 48 h (100 = growth as untreated, 0 = no growth, -100 = all killed). The note with it: 10 µM unless noted.
Consider `O=C(O)c1cn(C2CC2)c2cc(N3CCN(C(=O)CN4C(=O)CSC4=O)CC3)c(F)cc2c1=O`, for which the growth was 135%.

Consider `Cc1ccc(NC(=S)NNC(=S)Nc2ccc(C)cc2)cc1`, for which the growth is 97.1%.

Regarding `Clc1ccc2[nH]cc(-c3nn4cc(-c5cccnc5)nc4s3)c2c1`, the growth was 86.2%.

Turning to `CC(=O)OC[C@@]12Oc3c(cccc3-c3ccc(O)c4c3O[C@]3(COC(C)=O)C(=C4O)C(=O)C[C@H](C)[C@@H]3OC(C)=O)C(O)=C1C(=O)C[C@H](C)[C@@H]2OC(C)=O`, the growth is -46.3% (active).

With `CCCCCCCn1cc2c(N[C@H](C)c3ccccc3)ncnc2n1`, the growth is 117%.

On to `Cc1ccc(C2CC(c3ccc(Nc4nc(NCCO)nc(Nc5ccc(Cl)cc5)n4)cc3)=Nc3c(N)nc(N)nc3N2)cc1` (stereo not given), for which the growth is 10.2%.

For the molecule `O=c1[nH]c2ccccc2cc1CSc1ccccc1Nc1nccc(-c2ccc(C(F)(F)F)cc2)n1`, the growth was 90%.

As to `Cc1ccc(C2=NN(C)C(=O)C3(CCCC3)C2)cc1`, the growth was 77.8%.

As to `O=C(CCCCCCN1CC(=O)N2[C@@H](c3cccc(Br)c3)c3[nH]c4ccccc4c3C[C@H]2C1=O)NO`, the growth is 6.52% (active).

`Cn1c2ccccc2c2c3c(c4c5ccc(Br)cc5oc4c21)C(=O)N(O)C3=O`: the growth is 73%.

In the case of `COc1ccc(COc2ccc(/C=C3\C(=O)Nc4ccccc43)cc2OC)cc1`, the growth is 115%.

As to `Clc1ccc(Cc2nnc3sc(-c4cccnc4)nn23)cc1`, the growth is 97.2%.

As to `C=C(C)[C@@H]1CC[C@]2(COCCCNCCC#N)CC[C@]3(C)[C@H](CC[C@@H]4[C@@]5(C)CC[C@H](OCCCNCCC#N)C(C)(C)[C@@H]5CC[C@]43C)[C@@H]12`, the growth was 0.0603% (active).

On to `O=C(N/N=C/c1cc2ccccc2nc1Cl)c1cc(-c2nc3ccccc3[nH]2)nc2ccccc12`, for which the growth is 92%.

As for `C[C@@H]1C[C@H]2C(=O)O[C@@H](C)C(NC(=O)[C@H](Cc3cc(F)cc(F)c3)NC(=O)Nc3ccc(C4CC4)cc3F)C(=O)N3CCC[C@H]3C(=O)N3CCCC[C@H]3C(=O)N[C@@H](CO)C(=O)N2C1` (stereo not given in full), the growth is 11.5%.

Turning to `O=C(CSc1nc2ccccc2c(=O)n1-c1ccccc1)Nc1ccc(-c2nc3ccc([N+](=O)[O-])cc3[nH]2)cc1`, the growth was 89.3%.

Consider `COc1ccc(S(=O)(=O)NCCCNc2nccc(-c3[nH]c(-c4ccccc4)nc3-c3ccc(Cl)c(O)c3)n2)cc1`, for which the growth is 43.2%.

Consider `O=C(CCN1C(=O)/C(=C/c2ccccc2F)SC1=S)N1CCOCC1`, for which the growth is 82.7%.

In the case of `COc1ccc(OC)c(CCn2cncc2-c2c[nH]c3ccc(Cl)cc23)c1`, the growth is 7.06% (active).

Turning to `N=c1c2cc(-c3ccccc3)oc2ncn1/N=C/c1ccc(Br)cc1`, the growth is 109%.

Take `NS(=O)(=O)c1cccc(Nc2nc(SCC(=O)c3ccc(Br)cc3)nc3ccccc23)c1`: the growth was 79.1%.

As for `O=C(CCCCCCNC(=O)C(O)(O)C(F)(F)F)Nc1ccc(Cl)cc1`, the growth is 9.84% (active).

As to `CC/C(=C(/c1ccc(Cl)cc1)c1ccc(OCCN)cc1)c1ccccc1`, the growth is 43.4%.

For the molecule `O=S(=O)(Oc1ccc(-c2cn3ccsc3n2)cc1)c1cccc(C(F)(F)F)c1`, the growth is 101%.

Turning to `O=C(Nc1cccc(C(F)(F)F)c1)N1CCN(c2cc(-c3cn(-c4ccccc4)nc3-c3cccc(O)c3)ccn2)CC1`, the growth was 20.9%.

For `COc1ccc(-c2cc(-c3ccc(Cl)cc3)nc3nc(N)nn23)cc1`, the growth is 72.2%.

For `Cc1ccc([C@H]2c3[nH]c4ccccc4c3C[C@H]3C(=O)N(CCCCCCC(=O)NO)CC(=O)N23)s1`, the growth was 50.1%.

For the molecule `CCN1C(=O)N(CC)C2SC(N/N=C/c3ccccc3F)=NC21` (stereo not given), the growth is 0.098% (active).

For the molecule `COc1ccccc1C(=O)Nc1cccc2c1C(=O)C(=O)C=C2`, the growth is 9.19% (active).

For the molecule `CC[C@H](C)[C@H]1NC(=O)[C@@H]([C@H](O)C(C)C)NC(=O)[C@@H](C)N(C)C(=O)[C@H](C)N(C)C(=O)[C@H](CC(C)C)NC(=O)[C@H](CC(C)C)N(C)C(=O)[C@H](C)N(C)C1=O`, the growth is -19.4% (active).

For `CN(C)c1ccc(/C=C2\Cc3c(F)ccc(Br)c3C2=O)cc1`, the growth was 79.6%.

As to `CNC(=O)c1c(NC(=O)c2ccc(F)cc2F)sc2c1CCC(=O)C2`, the growth was -12.6% (active).

Take `CN1CCN(c2ccc(Nc3nc(NCCNC(=O)c4ccc(F)cc4)c4sccc4n3)cc2)CC1`: the growth was 34.3%.

Regarding `CC(C)c1nn(-c2ccccc2)c(N2CCCCC2)c1/C=N/NC(N)=S`, the growth was 98.4%.

As to `N[C@@H](Cc1cn(-c2c3ccccc3nc3ccccc23)nn1)C(=O)O`, the growth is 95.5%.

On to `COc1ccc(-n2c(/C=C3\C(=O)Nc4ccccc43)ccc2CO)cc1`, for which the growth is 92.7%.

Take `CC(C)(C)n1nnnc1C(Nc1nccs1)c1cc2cccc3ccc4cccc1c4c32` (stereo not given): the growth was 90.2%.

As to `CNC(=O)c1cc(Oc2ccc3nc(NC(=O)c4cccc(C(F)(F)F)c4)sc3c2)ccn1`, the growth is 143%.

As to `O=C1Nc2ccccc2/C1=C/c1ccc(OCC(=O)c2ccccc2)cc1`, the growth is 105%.

As to `O=C(CCN1C(=O)/C(=C/c2ccccc2)SC1=S)N1CCOCC1`, the growth was 89.3%.
